Assay outcomes: PubChem BioAssay, Center for Chemical Genomics, University of Michigan
The entries come from a sample that favours hits as a whole.
Dicer processing: human Dicer pre-microRNA cleavage inhibition; 47,000 tested, 6% active; z-score at 25 µM; cat-ELCCA pre-miR-21 Dicer processing, chemiluminescence; stronger effect = higher value; Q9UPY3; in the data active means z-score above about 3, passing the limit was not always enough;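 further: higher signal means more uncleaved substrate so more Dicer inhibition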
Of the large screens only hits and unclear results are named; the others gave an inactive call.

CCCc1nn(C)cc1C(=O)NCC(=O)OCC	Dicer processing 4.76
FC(F)(F)c1ccccc1-n1nnnc1-c1ccccc1Cl	none
CCOc1ccc(/C(O)=C2/C(=O)C(=O)N(CCN(C)C)C23C(=O)N(C)c2ccccc23)cc1 (stereo not given)	none
Cc1ccc(C2CC(=O)Nc3n[nH]c(-c4ccc(Cl)cc4)c32)cc1 (stereo not given)	none
Cc1ccc2c(c1)N(CCO)C(C)(C)CC2C (stereo not given)	none
Cc1c(S(=O)(=O)Nc2ccccc2Cl)sc2ccc(Cl)cc12	Dicer processing 4.6
N=C(N)c1ccc(Cl)cc1	Dicer processing 3.7
Cc1nnsc1-c1nc(-c2ccc(-c3ccccc3F)cc2)c(C)s1	none
CC(C)(C)c1ccc2c(c1)CN(c1cccc(C(=O)O)c1)CO2	none
COc1ccc(C(=O)O)cc1OC1CCCC1	none
O=C(Nc1ccc2ccccc2n1)C1CCCCC1	Dicer processing 5.1
O=C1c2cccc3cccc(c23)C(=O)N1c1ccccc1O	none
CC(C)(C)CC(=O)O/N=C(\N)C1(c2ccc(Cl)cc2Cl)CC1	none
CC(Nc1ncnc2ccccc12)C(=O)O (stereo not given)	Dicer processing 3.3
O=C(Nn1c(=S)[nH]c2ccccc2c1=O)c1cccnc1	none
CN1C/C(=C\c2ccc(Cl)cc2)C(=O)/C(=C/c2ccc(Cl)cc2)C1	none
CS/C(=C(/C#N)S(=O)(=O)C(C)C)N1CCOCC1	none
Nc1c(-c2ccc3ccccc3n2)c2ccc([N+](=O)[O-])cc2c(=O)n1Cc1ccccc1	none
O=C(c1ccccc1)C(C(=O)N1CCC(Cc2ccccc2)CC1)n1ccccc1=O (stereo not given)	none
COc1ccc(Br)cc1/C=N/NC(=O)CNc1ccccc1	none
COc1ccc(C2CC(=O)C3=C(C2)NC(C)=C(C(=O)OCC(C)C)C3c2ccncc2)cc1 (stereo not given)	none
CCOC(=O)c1cnc(Sc2ccc(C(F)(F)F)cc2[N+](=O)[O-])nc1N	none
O=S(=O)(Nc1cccc(-c2cn3ccccc3n2)c1)c1ccc(F)cc1	none
Cc1cc(S(=O)(=O)N2C(C)CCCC2C)ccc1Cl (stereo not given)	none
CCOC(=O)c1c(NC(=O)CN2CCc3ccccc32)sc2c1CCN(C(=O)OCC)C2	none
O=C(Nc1ccccc1)c1cc2ccc3ccccc3c2s1	Dicer processing 3.5
CC(C)CNC(=O)C1CC(c2ccccc2)=NO1 (stereo not given)	Dicer processing 3.6
O=C1c2ccccc2-c2ccc(N3CCOCC3)c3cccc1c23	none
CCOC(=O)c1sc(NC(C)=O)nc1C	Dicer processing 4.35
CNc1ncnc(N2CCCC2)c1[N+](=O)[O-]	none
CC1=C(C(=O)OCCOC(C)C)C(c2cccs2)C2=C(CC(c3cccs3)CC2=O)N1 (stereo not given)	Dicer processing 4.1
Cc1ccnc(NS(=O)(=O)c2ccc(Br)cc2)c1	none
O=C(CN1C(=O)c2ccccc2S1(=O)=O)NCCSCc1ccccc1	none
O=C(NNC(=S)Nc1cccc(C(F)(F)F)c1)c1cccn1-c1ccc(F)cc1	none
Cc1cc(C)nc(Nc2n[nH]c(-c3ccccc3)n2)n1	none
NC(=O)Cc1nc(-c2ccc(Br)cc2)cs1	Dicer processing 3.2
ON(Cc1ccc(Cl)cc1)Cc1ccc(Cl)cc1	Dicer processing 3
Cc1cc(NC(=O)C2CC(c3c(F)cccc3Cl)=NO2)no1 (stereo not given)	none
Cc1cccn2cc(-c3cccc(S(=O)(=O)N4CCOCC4)c3)nc12	none
O=C(Nc1ccc(Br)cc1)c1cc2n(n1)C(C(F)(F)F)CC(c1cccs1)N2 (stereo not given)	none
O=C(Nc1cccc(-c2nc3ccccc3o2)c1)c1ccc([N+](=O)[O-])o1	Dicer processing 3.5
CN(C)c1ccc(C2Nc3ccccc3NC3=C2C(=O)CC(c2ccccc2)C3)cc1 (stereo not given)	none
CC12CN3CC(C)(CN(C1)C3c1ccc([N+](=O)[O-])o1)C2 (stereo not given)	none
CSc1ccc(/C=C/c2nc(=O)c3ccccc3o2)cc1	none
CSC1=NCCN1Cc1ccccc1	none
CCOc1ccc(OCCSc2nc(C)cc(=O)[nH]2)cc1	none
Cc1ccc(S(=O)(=O)Nc2ccnn2C)cc1	none
O=C(C(c1ccccc1)c1ccccc1)N1CCN(C2CC3CCC2C3)CC1 (stereo not given)	none
CCOC(=O)CSc1nc(C)cc(C)c1C#N	none
Cc1onc(-c2c(Cl)cccc2Cl)c1NC(=O)O/N=C1/CCSC1	none
CC(C)(CO)Nc1c[nH]c(=O)[nH]c1=O	none
CCOC(=O)/C(C#N)=C/c1ccc([N+](=O)[O-])s1	none
Cc1ccc(/C(O)=C2/C(=O)C(=O)N(CCN(C)C)C23C(=O)N(C)c2ccccc23)cc1 (stereo not given)	none
Cc1ccc(NC(=S)Nc2ccccc2N)c(C)c1	Dicer processing 6.95
Cc1c(Cc2c(F)cccc2Cl)c(=O)oc2cc(O)ccc12	none
Clc1ccc(Nc2cc(-c3ccccc3)nc3ncnn23)cc1	none
CCCCCCCSc1nnc2[nH]c(=O)cc(N)n12	none
CN1C(=O)C2(/C(=C(/O)c3ccccc3)C(=O)C(=O)N2CCN2CCOCC2)c2ccccc21 (stereo not given)	Dicer processing 5.4
Cc1cc(C(=O)NNC(=O)Nc2ccc(C(F)(F)F)cc2)nn1C(C)(C)C	none
CC1CCCC(N2CNc3nc4ccccc4n3C2)C1C (stereo not given)	none
O=C1C2C3C=CC(C3)C2C(=O)N1c1cccc(N2C(=O)C3C4C=CC(C4)C3C2=O)n1 (stereo not given)	none
CN(C1CCS(=O)(=O)C1)S(=O)(=O)c1ccc(Cl)cc1 (stereo not given)	none
